Shown are actives, neighbours in structure and some others; about 1.8% of the full set was active somewhere.
PERK inh = blocks human PERK kinase; Q9NZJ5; CHO PERK-DD fusion, SEAP luminescence translation reporter; inhibition, % at 5.6 µM; 0.17% of 220,000 active; AID 1416;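 active = inhibition above the mean inhibition of all tested compounds plus 3 SD, set separately per screening campaign, cut at about 2.9% in these data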;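 note: PERK kinase domain activated by AP20187 dimerizer at 100 nM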
EP2 modulator = EP2 receptor (human) modulation; EP2-expressing cells, cAMP HTRF FRET, PGE2 co-stimulation; induction, % at 25 µM; 0.83% of 260,000 active; AID 940;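 active = compounds whose cAMP rise, as percent of the full-agonist control response, exceeds 60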;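 note: rat C6 glioma line stably carrying human EP2 under a CMV promoter; the protocol text gives 20 µM as final concentration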
eIF4E 4G PPI = blocks eIF4E binding to eIF4G; TR-FRET eIF4E-eIF4GI(517-606) binding, 2 h; inhibition, % at 21.7 µM; 0.37% of 220,000 active;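 active = inhibition above about 30%, limit read from the data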
EP2 antag = inhibitors of human EP2 prostaglandin E2 receptor. 0.52% of 260,000 active. P43116. inhibition, % at 25 µM. C6 glioma cells expressing human EP2, cAMP TR-FRET; cells stimulated with saturating PGE2;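 active = percent inhibition above 40 after rounding to a whole number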;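 note: rat C6 glioma host cells with rolipram phosphodiesterase inhibitor present; the protocol text gives 20 µM as final concentration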
EP2 cAMP induct = human EP2 receptor cAMP induction, negative in counter-screens; shares compounds with EP2 modulator; C6 glioma EP2 cells, cAMP HTRF induction; plus low (about EC15) PGE2 agonist; calls only at 20 µM (by protocol); 47% of 1,300 active;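 active = cAMP induction above 50% in the main assay while under 30% in all four parallel counter assays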;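 note: rat C6 glioma cells stably expressing human EP2 receptor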
Numbers stand for hits; 0 = inactive; - = not tested or not shown; + = active, no number; ! = repeats disagree.

SMILES	PERK inh	EP2 modulator	eIF4E 4G PPI	EP2 antag	EP2 cAMP induct
C/C(=C\c1ccc(C(=O)O)cc1)c1ccc2c(c1)C(C)(C)CCC2(C)C	-	0	-	0	+
Cc1ccc(-c2c[n+](Cc3ccc(Cl)c(Cl)c3)c3n2CCC3)cc1	0	0	0	0	-
CC(C)n1c2ccccc2c2nc3ccccc3nc21	0	0	0	0	+
O=C1NC2(CCN(C(=O)c3cc(-c4ccc(Cl)cc4)on3)CC2)Nc2ccccc21	-	0	-	0	-
O=C(C[n+]1ccc2ccccc2c1)c1ccccc1	0	0	0	0	-
CC1CCCC(C)N1C(=O)c1ccccc1Nc1ccc(SC(F)F)cc1 (centres undefined)	0	76	0	0	0
CC(C)(C)c1ccc(C(=O)NNC(=O)C(=O)N2CCCCC2)cc1	0	0	0	0	-
C=CCOc1nc(-c2ccncc2)nc2ccccc12	0	69	0	0	+
COc1ccc(CNc2nc3ccccc3n2C)c(OC)c1	0	0	0	0	-
Cc1cc(C)nc(SCc2nnc(SCC(=O)O)n2-c2ccccc2)n1	0	0	0	0	-
O=C(CCn1c2ccccc2c2ccccc21)N1CCn2cnnc2C1	-	0	-	0	-
CCn1nc(CC(=O)NC2(c3ccc(OC)cc3)CCCCC2)c2ccccc2c1=O	-	0	-	0	-
Cc1ccc2cccc(NC(=O)c3ccc(Br)o3)c2n1	0	87	0	0	+
O=C(Cn1c2ccccc2c(=O)c2ccccc21)N1CCC(c2ccncc2)CC1	-	0	-	0	-
O=C(CSCc1cccc(Cl)c1)Nc1ccccc1-c1ccccc1	0	67	0	0	+
O=C(CN(C(=O)CNS(=O)(=O)c1ccccc1)C1CCCC1)NCC1CCCO1 (centres undefined)	0	0	0	0	-
O=S(=O)(Cc1ccccc1)N1CCN(C2CCCCCC2)CC1	-	0	-	0	-
COc1cc(C(=O)Oc2cccc(C=O)c2)cc(OC)c1OC	0	0	0	0	-
Cc1ccc2c(c1)N(Cc1cccc(Cl)c1)C(=O)c1cccnc1O2	0	71	0	0	+
O=C(/C(=C/O)N=Nc1ccccc1Cl)c1ccccc1	0	69	0	0	+
Cc1cc(CN(CCCn2ccnc2)Cc2ccccc2F)cc(C)c1O	-	0	-	0	-
CCN1CCCC1CN(Cc1ccccn1)Cc1n[nH]nc1-c1ccccc1 (centres undefined)	-	0	-	0	-
O=C(NCCc1nc(-c2ccncc2)n[nH]1)C1(c2ccc(Cl)cc2)CCC1	-	0	-	0	-
O=C(Nc1nc(=O)c2ccccc2s1)c1ccc(Cl)cc1	0	0	0	0	-
CCOc1ccc(/C=C2\SC(=O)N(c3ccc(O)cc3)C2=O)cc1OC	0	0	0	0	-
SMILES	PERK inh	EP2 modulator	eIF4E 4G PPI	EP2 antag	EP2 cAMP induct
O=C(O)c1ccc(C(=O)O)c(C(=O)Nc2ccc3c(c2)Cc2ccccc2-3)c1	-	92	-	61	+
O=S1(=O)N=C2CCCCCN2C(c2ccc(F)cc2)N1 (centres undefined)	0	0	0	0	-
c1ccc(Cc2nnc(Sc3ccccc3)c3ccccc23)cc1	0	69	0	0	0
CCOC(=O)c1oc2ccccc2c1NC(=O)c1ccccc1OC	0	79	0	0	+
CCCOC(=O)c1ccc(NC(=O)c2cn(CC)c3nc(C)ccc3c2=O)cc1	0	67	0	-	0
CC(C)CCn1c(Oc2ccc(Cl)cc2)nc2c1c(=O)n(C)c(=O)n2C	0	73	0	0	+
CC(C)Oc1ccc(/C=C(/NC(=O)c2ccccc2)C(=O)NCCC(=O)O)cc1	0	71	0	0	0
N#Cc1c(NC(=O)CSc2n[nH]c(Cc3ccccc3)n2)oc(-c2ccccc2)c1-c1ccccc1	0	77	0	0	0
CC1c2ccsc2CCN1Cc1cccc(OCc2ccccn2)c1 (centres undefined)	-	0	-	0	-
NNc1nc2c(Cl)c(Cl)ccc2s1	0	0	0	0	-
CCc1ccc(-n2c(SCC(=O)N3CCC(C(=O)O)CC3)nnc2-c2ccncc2)cc1	0	0	0	0	-
c1cncc(CSc2nnc3c4c5c(sc4nc(C4CC4)n23)CCCC5)c1	-	0	-	0	-
NCCN1C(=O)c2ccccc2[C@@]1(O)c1ccc(Cl)cc1	-	0	-	0	-
CCOC(=O)CC(=O)CSc1nc(-c2ccc3c(c2)OCO3)cc(C(F)(F)F)c1C#N	0	68	0	0	0
O=C1/C(=C\c2ccc(-c3ccc(Cl)c(Cl)c3)o2)SC(=S)N1CCS(=O)(=O)O	-	0	-	0	-
N#Cc1c(NC(=O)CSc2ncccn2)oc(-c2ccccc2)c1-c1ccccc1	0	-	-	0	-

Screening data: PubChem BioAssay, several laboratories
